Screens from PubChem BioAssay.
TSG101-PTAP inh: qHTS Assay for Iinhibitors of HIV-1 Budding by Blocking the Interaction of PTAP/TSG101; Tumor susceptibility gene 101 protein (Homo sapiens), Q99816; Fluorescence polarization, FITC-PTAP peptide / Tsg101 binding; Potency, µM (titrated, usually from 115 µM), inactives show top-dose activity change, negative = inhibition, most hits filed as inhibitors; 340,000 tested, under 10 active; AID 493005, 2010; active means well fitted inhibition curve with a large enough effect in the main read-out, with a control signal flat, not every such curve was filed as active; inconclusive means small, poorly fitted or top-dose-only effect, or effect the other way, or a change in a side signal; inactive means no such curve, though single readings can be large or run the other way; further: potency means the concentration at half of the fitted maximal effect; % of control where 0% means no effect
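FP read-out: FITC-PTAP peptide, 50 nM final, binding Tsg101 binding domain, 10 uM final; 20 min, r.t.; 10 mM HEPES pH 7.5, 0.15 M NaCl, 0.01% Tween 20, 3 mM EDTA, 0.1 mM TCEP.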
Tb PFK inh: qHTS Assay to Find Inhibitors of T. brucei phosphofructokinase; ATP-dependent 6-phosphofructokinase (Trypanosoma brucei brucei), O15648; T. brucei PFK, ADP-Glo luminescence; Potency, µM (top dose mostly 57.5 µM), without a hit: top-dose activity, negative = inhibition, actives largely listed as inhibitors; actives 0.17% (n = 330,000); AID 485367, 2010; active means well fitted inhibition curve with a large enough effect; inconclusive means small, poorly fitted or top-dose-only effect, or effect the other way;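 further: potency means the concentration at half of the fitted maximal effect; 0% = uninhibited 1x PFK enzyme wells and -100% = no-enzyme wells; nearly all actives have a fitted effect of over 60% in size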
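1.25 nM PFK with 0.5 mM F6P and 0.1 mM ATP in 0.1 M TEA pH 8.0, 5 mM MgCl2, incubated 45 min at room temperature; ADP measured by ADP-Glo luminescence; compounds titrated up to 57 uM.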
KCNH2 WT inh: qHTS for Inhibitors of KCHN2 3.1: Wildtype qHTS; AID 720551, 2013; actives 0.37% (n = 340,000); U2OS, BacMam KCNH2, thallium flux FluxOr; stronger effect = lower value; activity change, % at 1.84 µM;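 active means maximum activity change below -70%; inconclusive means maximum activity change between -70% and -50%; inactive means maximum activity change above -50%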; further: on the % scale 0 is the no-effect control and ±100 the full control effect
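U2OS cells transduced with wild-type KCNH2 virus are loaded with FluxOr dye for 45 min, and thallium flux is measured in kinetic reads before and after stimulation buffer. Rate constants are normalized to DMSO controls.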
KCNH2 3.1 block: qHTS for Inhibitors of KCHN2 3.1: Mutant qHTS | U2OS KCNH2 3.1, thallium flux FluxOr; stronger effect = lower value | actives 0.95% (n = 340,000) | Potassium voltage-gated channel subfamily H member 2, brain isoform KCNH2 3.1 (human) | activity change, % (tested at about 1.8 µM);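 active means maximum activity change below -70%; inconclusive means maximum activity change from -70% to -50%; inactive means maximum activity change above -50%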;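 further: thallium influx rate constant from kinetic fluorescence after stimulation buffer; on the % scale 0 is the no-effect control and ±100 the full control effect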
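Kinetic fluorescence (2 min after stimulation buffer) measures Tl+ influx through KCNH2 3.1 expressed by viral transduction in U2OS cells; the rate constant is normalized against DMSO controls serving as positive and negative references.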
Active calls of the source: *; ? = inconclusive; . = no result shown; [ ] = dose if it differs, or a comment. Compounds with a hit are over-represented: about 1.2% of the library has one in this group of screens.

SMILES	TSG101-PTAP inh	Tb PFK inh	KCNH2 WT inh	KCNH2 3.1 block
O=C1CCCCCN1Cc1nnc(SCc2nc3ccccc3s2)n1-c1ccccn1	-5.5%	1.7%	6.4	-79.9*
COc1ccc(S(=O)(=O)NCC(=O)N(CC(=O)NCC2CCCO2)c2c(C)cccc2C)cc1 (stereo not drawn)	-2.4%	-3.2%	2.0	-73.7*
Cc1ccc(C[C@@H](NS(=O)(=O)c2ccc(C(=O)O)cc2)C(=O)O)cc1	.	-3.5%	.	.
CCOC(=O)N1CCc2c(sc(NC(=O)CN3CCN(C)CC3)c2C(=O)Nc2ccccc2)C1	0.4%	-0.3%	?	-97.1*
CC[C@]12c3[nH]c4ccccc4c3CCN1C(=O)C(CC(=O)NCCN1CCOCC1)C[C@@H]2C(=O)N1CCN(C(=O)C2CC2)CC1 (stereo partly drawn)	-0.8%	1.6%	-114.1*	5.9
COc1ccc(Cn2nnnc2C(c2cccs2)N2CCN(c3ccc([N+](=O)[O-])cc3)CC2)cc1 (stereo not drawn)	-3.8%	0.2%	?	-98.9*
COc1ccc(OCC(=O)N2CCCC(Nc3ccc(C)c(C)c3)C2)cc1 (stereo not drawn)	.	.	-9.2	-87.5*
COc1ccc(/C(O)=C2/C(=O)C(=O)N(CCCN3CCOCC3)C2c2ccc(N(C)C)cc2)cc1 (stereo not drawn)	-1.5%	2.5%	-1.1	28.0
CCCC(C)Sc1nc2c([nH]1)c(=S)n(C)c(=O)n2C (stereo not drawn)	-1.6%	.	-157.2*	-15.0
COC(=O)c1cnn(-c2ccc(C(=O)Nc3cccc(C(C)=O)c3)cc2)c1N	.	-2.9%	.	.
COc1ccc(-c2cc(C(=O)Nc3cc(Cl)ccc3OC)no2)cc1	-2.6%	1.6%	-8.6	-8.8
COc1cc2c(cc1OC)C1O[C@](c3ccsc3)(C2)Oc2c1c(=O)oc1ccc(F)cc21	.	-1.2%[11.5 µM]	.	.
Cc1nc(N2CCOCC2)c2c(C)c(C(=O)Nc3ccc(F)cc3Cl)sc2n1	-0.4%	-4.9%	-6.9	-3.7
Cc1ccc(C(=O)Nc2ccc3c(c2)C(=O)NC3=O)cc1	4.0%	-4.4%	28.1	3.5
O=C(CN1CCCCC1)N/N=C/c1ccccc1OCc1ccccc1	0.3%	-4.4%	1.8	-80.9*
C=CCN1C(c2ccccc2)=CS/C1=C(\C#N)c1nnc2n1CCCCC2	-5.0%	3.3%	-2.1	-17.5
Cc1cc(C)c(C)c(S(=O)(=O)N2CCN(CC(=O)Nc3ccc([N+](=O)[O-])cc3)CC2)c1C	0.3%	7.4%	-0.9	9.9
S=C1N(c2ccccc2)CN(CCN2CCOCC2)CN1c1ccccc1	2.4%	0.2%	1.2	-3.6
Cc1cccc(NC(=O)CN2C(=O)S/C(=C\c3cc(C)n(C)c3C)C2=O)c1	0.1%	-1.6%	1.2	-22.5
O=C(COC(=O)c1cncc(Br)c1)NCC1CCCO1 (stereo not drawn)	-12.6%	-5.0%	-2.8	-3.7
Cc1ccc([C@H]2N[C@]3(CCCN(Cc4ccccc4)C3=O)[C@H]3C(=O)N(C)C(=O)[C@@H]23)cc1	.	.	2.0	-4.2
O=C(NCCN1CCOCC1)/C(=C/c1ccc(Cl)cc1)NC(=O)c1ccccc1	-1.9%	0.3%	-22.3	-25.2
Cc1cc(NC(=O)CCN2C(=O)C3C4C=CC(C4)C3C2=O)c2ccccc2n1 (stereo not drawn)	-7.6%	-1.6%	-133.2*	-138.0*
Cn1c(CCN2CCN(c3ccccn3)CC2)nc2cc(NS(=O)(=O)c3ccc(Cl)cc3)ccc21	-6.6%	0.1%	-80.2*	-103.5*
O=C(CCc1nc2ccccc2[nH]1)Nc1ccc2c(c1)OCO2	-0.1%	1.2%	1.7	-197.6*
SMILES	TSG101-PTAP inh	Tb PFK inh	KCNH2 WT inh	KCNH2 3.1 block
Cn1c(CCN2CCCCC2)nc2cc(NS(=O)(=O)c3ccc(F)cc3)ccc21	-9.1%	-1.4%	-45.3	-89.4*
Cc1ccc(S(=O)(=O)CC2CSc3nnc(C)c(=O)n32)cc1 (stereo not drawn)	-4.1%	-11.0%	-5.5	-93.2*
COc1ccc(OCC(O)Cn2c(=N)n(Cc3ccccc3)c3ccccc32)cc1 (stereo not drawn)	-1.2%	-0.5%	-0.6	-6.9
COC(=O)C(NC(=O)c1ccc(F)cc1)(Nc1ncc(S(=O)(=O)c2ccc([N+](=O)[O-])cc2)s1)C(F)(F)F (stereo not drawn)	0.3%	1.3%	-74.8*	-80.0*
Nc1nc2ccccc2n1CCOc1ccc(Cl)cc1	0.1%	2.4%	-17.8	-84.2*
O=C(NCCN1CCCC1)c1cccc(Cl)c1	-1.0%	0.9%	4.8	29.9
COC(=O)c1cc(NC(=O)CN(C)C2CCS(=O)(=O)C2)cc(C(=O)OC)c1 (stereo not drawn)	-3.8%	-5.0%	15.2	-0.1
COc1ccc(/C=C2\N=C(C)OC2=O)cc1[N+](=O)[O-]	-2.6%	-1.8%	2.4	1.9
O=C(/C=C/c1ccc(N2CCC(c3ccccc3)=N2)cc1)c1ccccc1	?	2.1%	-73.7*	.
Cc1csc(=O)n1CCC(=O)NCc1ccc(F)cc1	2.4%	-1.6%	-8.3	-6.2
COc1ccc([C@]23Cc4ccccc4C(O2)c2c(cc(-c4ccccc4)oc2=O)O3)cc1	.	-1.2%[11.5 µM]	.	.
CC(=O)Nc1ccc(S(=O)(=O)NCC2CCC(C(=O)NCc3ccccc3)CC2)cc1 (stereo not drawn)	-7.4%	2.6%	.	-4.2
Cc1cc(C)n(C(=O)c2sc3cc(F)ccc3c2Cl)n1	.	5.4%	.	.
Cc1cc(C)n2nc(SCc3ccccc3C(=O)O)nc2n1	-2.0%	-8.3%	-144.3*	-191.0*
CCOC(=O)N1CCN(C(=O)CNS(=O)(=O)c2cccs2)CC1	-3.2%	3.0%	-8.5	1.2
CCN(CC)c1ccc2cc(-c3nc(-c4ccc(OC)cc4)cs3)c(=O)oc2c1	?	4.3%	-233.4*	-132.5*
Cc1ccc(C)c(S(=O)(=O)c2c[nH]c(=S)[nH]c2=O)c1	-3.4%	-8.9%	-30.2	-82.2*
Nn1c(SCC(=O)Nc2ccc(F)c(F)c2)nnc1C1CCCCC1	-3.6%	7.4%	3.3	40.6
COC(=O)c1cc(NC(=O)c2cc(C)oc2C)cc(C(=O)OC)c1	-8.6%	8.0%	-193.1*	-14.3
CCC(C)[C@H](N)c1cn([C@@H](Cc2cc3ccccc3[nH]2)C(=O)N2CCNCC2)nn1 (stereo partly drawn)	0.6%	-3.0%	-251.8*	42.1
Cn1nc(C(=O)NCc2ccccc2)c2ccccc2c1=O	-2.6%	-0.2%	-24.1	2.3
CCN(CC)c1ccc(S(=O)(=O)N2CCOCC2)cc1NC(=O)CSc1nncn1C	-4.3%	-7.0%	-18.5	-5.0
CCOc1cccc2cc(C(=O)NCc3ccc(C)cc3)c(=N)oc12	-2.9%	2.6%	-5.7	-208.3*
CN(C)CCCNC(=O)/C(=C\C=C\c1ccccc1)NC(=O)c1ccc([N+](=O)[O-])cc1	0.2%	2.8%	-72.2*	-99.0*
CSc1ccccc1NC(=O)c1noc2c1CCC2	-6.2%	16.9µM*	3.9	-1.6
NC(=O)c1ccc(NC(=O)CSc2nnc(C3CCCCC3)n2N)cc1	-1.1%	-0.1%	6.6	-138.2*
